# Rows were chosen to be rich in hits. Some 21% of all compounds tested hit in one or more screens of this group.
# Pf growth 96h = P. falciparum growth inhibition at 96 hour, primary screen for plastid delayed-death inhibitors; P. falciparum luciferase reporter growth, 96 h; Potency, µM (series often up to 28.7 µM), for inactives: top-dose activity change, negative = inhibition, most hits filed as inhibitors; 320,000 compounds, 6.9% hits; AID 504834; active means well fitted inhibition curve with a large enough effect; inconclusive means small, poorly fitted or top-dose-only effect, or another doubt; inactive means no such curve, though single readings can be large or run the other way; further: potency means the concentration at half of the fitted maximal effect; on the % scale 0 is the no-effect control and ±100 the full control effect
#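 Two-generation exposure (96 h) targets delayed-death phenotype. Reporter parasites carrying integrated firefly luciferase, in red cells at 2% hematocrit and 0.05% parasitemia final, kept at 37 C, 5% CO2; luminescence loss indicates inhibition.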
# Pf growth 48h = inhibits P. falciparum growth in the first generation, 48 h; P. falciparum luciferase growth in erythrocytes, 48 h; Potency, µM (top dose mostly 28.7 µM), for the others: top-dose activity change, negative = inhibition, usual class: inhibitors; 310,000 compounds, 5.9% hits; AID 504832; active means well fitted inhibition curve with a large enough effect; inconclusive means small, poorly fitted or top-dose-only effect, or another doubt; inactive means no such curve, though single readings can be large or run the other way; further: potency means the concentration at half of the fitted maximal effect; on the % scale 0 is the no-effect control and ±100 the full control effect
#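 Growth was read as firefly luciferase luminescence after a 48 h, 37 C, 5% CO2 exposure of compounds to reporter-bearing P. falciparum cultures (0.1% parasitemia, 2% hematocrit final) in Albumax-supplemented RPMI 1640.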
# SARS PLP yeast = inhibitors of SARS-CoV papain-like protease in yeast; S. cerevisiae expressing SARS-CoV PLpro, growth rescue; Potency, µM (series often up to 32.9 µM), without a hit: top-dose activity, positive = growth rescue, actives largely listed as activators; 330,000 compounds, 0.19% hits; further: potency means the concentration at half of the fitted maximal effect; 0% is about no effect; nearly all actives have a fitted effect of over 55% in size
# NS1 inh = influenza NS1 inhibition. Potency, µM (doses to about 46.1 µM), for inactives: top-dose activity, positive = more growth. 270,000 compounds, 0.4% hits. AID 2326; further: potency means the concentration at half of the fitted maximal effect; actives are rising curves; nearly all actives have a fitted effect of over 50% in size
#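 Read-out: OD600 growth recovery of NS1-expressing budding yeast. Cells grown overnight at 30C in -URA glucose medium, washed, resuspended and diluted 1:100 in 2% galactose assay medium, pH 6.0. Same strain lacking NS1 served as positive control.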
# Shiga inhibitor = Shiga toxin inhibition. Vero cells, Shiga toxin protein synthesis inhibition reporter. inhibition, % at 38.7 µM. 290,000 compounds, 9.2% hits; in the data active means inhibition mostly above about 28%, no sharp cut-off; inactive means mostly below about 43%; further: 0% is about no effect
# CHX counter = counter-screen hit for Shiga toxin inhibitors, cycloheximide; cell reporter, cycloheximide protein synthesis inhibition counterscreen; max response, %; 300,000 compounds, 12% hits; AID 2314; in the data active means max response mostly above about 13%, no sharp cut-off; inactive means mostly below about 14%; further: read at 38.3 µM for the half of the compounds with a filed dose; 0% is about no effect
# * marks the source's active call; other numbers are inactive results; i = inactive; u = inconclusive; x = no result given; + = active, no number; ! = not confirmed by another sample. Unless noted, the call rests on the fitted dose curve.
SMILES,Pf growth 96h,Pf growth 48h,SARS PLP yeast,NS1 inh,Shiga inhibitor,CHX counter
O=C(NCCc1ccccc1)C1CC(=O)N(C2CCCCCC2)C1 (centres undefined),-4%,5%,1%,-7%,-5,0
Cc1ccc(Nc2nc3ccccc3n3nnnc23)cc1,-24%,28%,-1%,-1%,71*,26*
C[C@H](CO)N1C[C@H](C)[C@@H](CN(C)S(C)(=O)=O)Oc2ccc(NC(=O)C3CC3)cc2C1=O,x,x,-24%,x,x,x
COc1ccc(Cn2c(C)nc3c(c(=O)c4ccccc4n3C)c2=O)cc1,u,u,0%,0%,4,10
O=C(Cc1cccs1)Nc1nc2c(ccc3ccccc32)s1,x,41%,14%,-3%,86*,34*
CCC1Oc2ccc(C)cc2N(CC(=O)NCc2cccc(OC)c2)C1=O (centres undefined),5%,u,-17%,-89%,11,7
CCn1cnc2c(oc3ccccc32)c1=O,3%,28%,0%,x,52,24*
Nc1nc2c(c(=O)[nH]1)C(c1cccc3ccccc13)C1=C(N2)c2ccccc2C1=O (centres undefined),12%,-9%,-1%,x,-10,-6
C=CCSc1n[nH]c(-c2ccc(OCCCC)cc2)n1,x,u,-21%,-94%,17*,41*
COC(=O)N/N=C/c1ccc(-c2ccccc2Cl)o1,32%,3%,-7%,-47%,41*,41*
COc1cc2c(cc1OC)CN(c1ncccc1[N+](=O)[O-])CC2,74%,49%,1%,-3%,55*,25*
Cc1cccc(-c2noc(C(C)NC(=O)c3ccco3)n2)c1 (centres undefined),21%,10%,-2%,-14%,4,-2
CN(C)c1ccc(-c2ccccc2)nn1,35%,x,-2%,-14%,94*,32*
O=C1/C(=C/c2cccnc2)CCC/C1=C\c1cccnc1,13µM*,10µM*,-126%,-38%,-5,-2
Cc1cc(C)c(C(=O)C(C)OC(=O)c2ccc(Cl)nc2)cc1C (centres undefined),28%,13%,-9%,-43%,0,-1
Cc1ccc(C(=O)Nc2ccc(Cl)cc2C(F)(F)F)c(Cl)c1,41%,63%,13%,-3%,56*,31*
CC[n+]1ccccc1/C=C/c1ccc(N(C)C)cc1,-16%,2.9µM*,1%,x,-10,-1
CC1(C)Cc2c(cnn2-c2cccc(F)c2)C(NC(=O)Cn2cccn2)C1 (centres undefined),-1%,4%,-6%,3%,-5,19*
COc1ccc(Cl)cc1S(=O)(=O)N1CCC(C(=O)NCCC2=CCCCC2)CC1,0%,-26%,-4%,-10%,-19,-4
COC(C(=O)Nc1ccc(S(=O)(=O)Nc2ccc(F)cc2)cc1)c1ccccc1 (centres undefined),u,5%,0%,-8%,-8,-5
Cc1ccc2c(c1)C(=O)C1(O)CCN(c3ccccc3)C1=N2 (centres undefined),x,x,x,x,47,36*
O=C(Nc1nc2ccccc2s1)c1ccccc1,i,i,-6%,-4%,91*,28*
O=C(CC(=O)c1cccc([N+](=O)[O-])c1)Nc1ccccc1Cl,u,11%,0%,x,15,8
COc1ccc(C2C=C3CNS(=O)(=O)C3CC2OC(=O)c2cccs2)cc1 (centres undefined),x,x,x,x,-11,9
CCOC(=O)c1sc(NC(=O)c2cccnc2)nc1C,-6%,x,3%,-10%,-14,-7
SMILES,Pf growth 96h,Pf growth 48h,SARS PLP yeast,NS1 inh,Shiga inhibitor,CHX counter
CC1=C(C(=O)NC2CCCc3c2cnn3-c2cc(F)cc(F)c2)OCCO1 (centres undefined),-18%,7%,4%,0%,-20,-3
N/C(=N\OC(=O)c1ccc2c(c1)OCO2)c1cccc(Br)c1,1%,36%,-6%,-68%,87*,30*
Cc1cc(=O)[nH]c(SCC(=O)N2CCCC(C)C2)n1 (centres undefined),20%,19%,1%,2%,-7,7
CCOC(=O)N1CCN(C(=O)CCCn2nnnc2CN2CCC(C)CC2)CC1,46%,-27%,-5%,-2%,10,-1
CCC1CCCCN1C(=O)CSc1nnc(-c2cccs2)o1 (centres undefined),0%,63%,-4%,-29%,89*,29*
Cc1ccc(N2C(=O)N3[C@H](c4ccc(Cl)cc4)[C@@H]4C(=O)N(C5CCCCC5)C(=O)[C@@H]4[C@]3(Cc3ccccc3)C2=O)cc1,3.7µM*,u,-1%,-16%,19*,9.7*
COc1ccc2c(c1OC)C(=O)N(c1cccc(C(F)(F)F)c1)C2,37%,55%,5%,-59%,103*,20*
Cc1ccc2c(c1)CCCN2C(=O)CSc1ccccc1,16%,5%,1%,-29%,53,12*
COc1ccc(NC(=O)COc2ccc(N(C)S(=O)(=O)c3ccc(Cl)cc3)cc2)cc1,u,12µM*,x,x,x,x
O=C(Nc1nc2ccccc2[nH]1)c1cc(F)cc(F)c1,-5%,-33%,-10%,-7%,67*,67*
COc1ccc(CNC2CCSc3ccccc32)cc1OC (centres undefined),-3%,-7%,0%,-3%,-3,1
N/C(=N\OCc1ccc([N+](=O)[O-])cc1)c1ccncc1,164%,177%,-3%,5%,58*,27*
CC1=NN(c2ccccc2C(=O)O)C(=O)C1N=Nc1ccccc1 (centres undefined),0%,u,2%,u,14,2
Cc1ccc(C)c(Cn2nc(-c3cc(C)ccc3C)ccc2=O)c1,-11%,0%,-11%,-8%,-5,0
Cc1ccc(C(=O)N2CCN(CCNC(=O)C(=O)NC(C)C)CC2)cc1,7%,3%,0%,1%,-8,-4
CCCNC(=O)OC[C@H]1O[C@H](CCO/N=C/c2ccc(C(=O)N3[C@H](c4ccc(C)cc4)[C@@H](C)CC[C@H]3C(=O)OC)cc2)C=C[C@@H]1Oc1ccc(OC)cc1,2.1µM*,u,7%,10%,-10,-1
O=C(/C=C/c1ccc([N+](=O)[O-])cc1)c1cccs1,20%,14%,-1%,1%,-8,3
CCOC(=O)c1cc(-c2cc3ccccc3o2)n[nH]1,-37%,100%,-25%,-12%,-12,4
Cc1ccc(C(=O)NNC(=O)c2ccco2)cc1,i,120%,-4%,9%,+,39*
CCCCCCSc1cc(-c2nc3cc(C)ccn3c2NC2CCCCC2)ccc1OC,8.3µM*,7.4µM*,-3%,x,x,x
OCCCCNCc1ccc(OCc2ccccc2Cl)cc1,u,u,-3%,11%,26,25*
O=C(N/N=C/c1ccc(Br)s1)c1c[nH]c2ccccc12,-26%,10%,-25%,24%,68*,46*
Clc1ccc(-c2nc(/C=N/N3CCOCC3)c3ccccn23)cc1,157%,61%,1%,x,63,30*
NC(=O)[C@@H]1CCCNC1,x,x,x,6%,x,x
Cc1nn(C)c(C)c1NS(=O)(=O)c1c(C)n[nH]c1C,x,x,1%,x,x,x
CN(C)S(=O)(=O)c1cc(NC(=O)CSc2cccc[n+]2[O-])ccc1Cl,u,-11%,0%,x,x,x

# Compound activity: PubChem BioAssay, National Center for Advancing Translational Sciences (NCATS)
